Assay results: PubChem BioAssay (Tox21)
Values joined by “and” are separate entries in the source; they are usually repeats but may differ in a detail not shown here. Identical values can stand only once. Records with an inconclusive call do not appear. Active and inactive are the calls of the source. Unless noted, the call rests on the fitted dose curve; in most records, active means well fitted curve in the direction sought with a large enough effect in the repeat runs; inconclusive means weak or mixed curves; inactive means no such curve, though single readings can be large; an effect the other way counts as inactive or inconclusive.

Assays:
[1] = qHTS assay to identify small molecule agonists of the hypoxia (HIF-1) signaling pathway - cell viability counter screen (AID 1224844; calls by dose curve; further: nearly all actives have a fitted effect of over 50% in size)
Outline: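 Cytotoxicity was measured in parallel with the HRE-driven beta-lactamase readout: after 17 hrs of compound exposure at 37C, HRE-bla ME-180 cells received CellTiter-Glo and luminescence was recorded 30 min later.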

[2] = qHTS assay to identify small molecule agonists of H2AX (AID 1224845; active means well fitted activation curve with a large enough effect in the signal ratio in the repeat runs, not every such curve was filed as active; the % refers to the signal ratio)
Outline: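 Phospho-H2AX Ser139 measured by HTRF (ex 320 nm; em 665 and 620 nm) after 24 hr antibody incubation. Compounds, 15 concentrations, 0.76% DMSO, were applied to CHO-K1 cells for 3hr at 37C before lysis.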

[3] = qHTS assay to identify small molecule agonists of the hypoxia (HIF-1) signaling pathway (AID 1224846; active means well fitted activation curve with a large enough effect in the signal ratio in the repeat runs, not every such curve was filed as active; the % refers to the signal ratio)
Outline: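 Compounds from the Tox21 10K library, dissolved in DMSO, are tested for induction of a hypoxia response element–controlled beta-lactamase reporter in ME-180 cells. Exposure lasts 17 hrs at 37C after a 5 hr settling period, followed by CCF4-AM FRET substrate.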

[4] = qHTS assay to identify small molecule agonists of H2AX - cell viability counter screen (AID 1224847; calls by dose curve;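 further: wild-type CHO-K1 cells; top concentration of the series differs between compounds; nearly all actives have a fitted effect of over 30% in size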)
Outline: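 Counter-screen for viability: CellTiter-Glo ATP luminescence read after 3 h compound treatment (15-point titration, 0.76% DMSO final) of CHO-K1 cells at 37C, with 30 min room-temperature reagent incubation.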

[5] = qHTS assay to identify small molecule antagonists of the estrogen related receptor (ERR) signaling pathway from Tox21 library (AID 1224848); further: nearly all actives have a fitted effect of over 50% in size
Outline: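 Luciferase luminescence (ONE-Glo, 30 min room temperature) was the read-out. Cells of the NTP-supplied ERR line, 2,000 per well, were given 6 h at 37 C before compound addition in DMSO and 18 h exposure at 37 C.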

[6] = qHTS assay to identify small molecule agonists of the estrogen related receptor (ERR) signaling pathway from Tox21 library (AID 1224849; calls by dose curve; further: nearly all actives have a fitted effect of over 15% in size); settings: ERR reporter cell line, ONE-Glo luciferase, 18 h
Outline: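 Cells carrying the ERR reporter were plated and allowed to settle for 6 h, exposed to library compounds for 18 h at 37 C, then lysed with ONE-Glo and luminescence measured.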

[7] = qHTS RealTime-Glo MT Cell Viability Assay in HepG2 cells - 24 hour (AID 1224867); further: nearly all actives have a fitted effect of over 50% in size
Outline: (§1)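 HepG2 suspension premixed with RealTime-Glo reagents is plated at 600 cells per well and left 5 h at 37 C/5% CO2. Compounds in DMSO then go in, and bioluminescence reflecting viable cell number is recorded over 40 h.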

[8] = qHTS RealTime-Glo MT Cell Viability Assay in HEK293 cells - 32 hour (AID 1224868); further: top concentration of the series differs between compounds; nearly all actives have a fitted effect of over 50% in size
Outline: (§2)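 Reads taken at 0, 8, 16, 24, 32 and 40 h from the same wells. HEK293 cells (600/well) carried RealTime-Glo reagents from seeding, with compound added after a 5 h settle at 37 C.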

[9] = A CellTox Green Cytotoxicity Assay to monitor cytotoxicity in HEK293 cells - 0 hour (AID 1224869); further: nearly all actives have a fitted effect of over 50% in size
Outline: (§3)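 Cells (HEK293, 600/well) and dye reagent are dispensed together. After 5 h at 37 C, 23 nL compound is pinned in. Plates stay at 37 C for 40 h with fluorescence read at 0h, 8h, 16h, 24h, 32h and 40h.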

[10] = qHTS RealTime-Glo MT Cell Viability Assay in HepG2 cells - 40 hour (AID 1224870); further: nearly all actives have a fitted effect of over 50% in size
Outline: (§4)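 Real-time viability: cells seeded at 600 per well together with NanoLuc and cell-permeant prosubstrate, compounds added after 5 h incubation. Luminescence tracked at 0, 8, 16, 24, 32 and 40 h of exposure.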

[11] = qHTS RealTime-Glo MT Cell Viability Assay in HEK293 cells - 16 hour (AID 1224872)
Outline: as §2

[12] = qHTS RealTime-Glo MT Cell Viability Assay in HepG2 cells - 8 hour (AID 1224873); further: nearly all actives have a fitted effect of over 55% in size
Outline: as §4

[13] = qHTS RealTime-Glo MT Cell Viability Assay in HEK293 cells - 40 hour (AID 1224874); settings: RealTime-Glo luminescence; max response: hits give low values; further: nearly all actives have a fitted effect of over 50% in size
Outline: (§5)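 Real-time viability in HEK293: signal arises when living cells convert a prosubstrate for NanoLuc in the medium, so luminescence tracks viable cell number. Compound (23 nL, DMSO) added 5 h post-seeding; kinetic reads at 0–40 h, 37 C.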

[14] = A CellTox Green Cytotoxicity Assay to monitor cytotoxicity in HEK293 cells - 24 hour (AID 1224875); further: nearly all actives have a fitted effect of over 45% in size
Outline: as §3

[15] = A CellTox Green Cytotoxicity Assay to monitor cytotoxicity in HepG2 cells - 16 hour (AID 1224876); further: nearly all actives have a fitted effect of over 45% in size
Outline: (§6)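 Cells and non-lytic dye reagent are dispensed together (600 HepG2 cells/well) and incubated 5 h before DMSO compound transfer. Kinetic fluorescence is then recorded in the same wells during 40 h at 37 C.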

[16] = qHTS RealTime-Glo MT Cell Viability Assay in HepG2 cells - 32 hour (AID 1224877); further: nearly all actives have a fitted effect of over 55% in size
Outline: as §1

[17] = A CellTox Green Cytotoxicity Assay to monitor cytotoxicity in HepG2 cells - 24 hour (AID 1224878); further: nearly all actives have a fitted effect of over 45% in size
Outline: as §6

[18] = A CellTox Green Cytotoxicity Assay to monitor cytotoxicity in HepG2 cells - 40 hour (AID 1224879); further: nearly all actives have a fitted effect of over 40% in size
Outline: as §6

[19] = qHTS RealTime-Glo MT Cell Viability Assay in HEK293 cells - 0 hour (AID 1224880); further: top concentration of the series differs between compounds; nearly all actives have a fitted effect of over 45% in size
Outline: as §5

[20] = A CellTox Green Cytotoxicity Assay to monitor cytotoxicity in HEK293 cells - 40 hour (AID 1224871); further: nearly all actives have a fitted effect of over 45% in size
Outline: as §3
On the % scale 0 is the no-effect control and ±100 the full control effect.

C=C1C[C@]23C[C@@]1(O)CC[C@H]2[C@@]12C=C[C@H](O)[C@@](C)(C(=O)O1)[C@H]2[C@@H]3C(=O)O
inactive: Potency [1] | Potency [2] | outcome [3] | Potency [4] | Potency [5] | activity change, positive = activation ([6]; at 92.4 µM (top of the series)) 4.32% and 5.25% | Potency [7] | Potency [8] | Potency [9] | Potency [10] | Potency [11] | Potency [12] | max response [13] 3.96% and 1.17% | Potency [14] | Potency [15] | Potency [16] | Potency [17] | Potency [18] | Potency [19]

NC1CCCCC1N (configuration not stated)
inactive: Potency [1] | Potency [2] | outcome [3] | Potency [4] | Potency [5] | activity change, positive = activation ([6]; at 92.4 µM (top of the series)) 1.49% and 5.92% | Potency [7] | Potency [8] | Potency [9] | Potency [11] | Potency [12] | Potency [14] | Potency [16] | Potency [17] | Potency [18] | Potency [19]

NCCNCCNCCN
inactive: Potency [1] | Potency [2] | outcome [3] | Potency [4] | Potency [5] | activity change, positive = activation ([6]; at 42.5 µM (top of the series)) 0.597% | Potency [7] | Potency [8] | Potency [9] | Potency [10] | Potency [20] | Potency [11] | Potency [12] | max response [13] 2.02% and 3.6% | Potency [14] | Potency [16] | Potency [17] | Potency [18] | Potency [19]

Brc1ccc(Oc2ccc(Br)cc2)cc1
inactive: Potency [1] | Potency [2] | outcome [3] | Potency [4] | Potency [7] | Potency [8] | Potency [9] | Potency [10] | Potency [20] | Potency [11] | Potency [12] | max response [13] -1.97% and -5.7% | Potency [14] | Potency [15] | Potency [16] | Potency [17] | Potency [18] | Potency [19]

CC(=O)OCc1ccc2c(c1)OCO2
inactive: Potency [1] | Potency [2] | outcome [3] | Potency [4] | Potency [5] | activity change, positive = activation ([6]; at 92.4 µM (top of the series)) -6.11% and 0.823% | Potency [8] | Potency [9] | Potency [10] | Potency [20] | Potency [11] | Potency [12] | max response [13] 2.92% and 8.23% | Potency [14] | Potency [16] | Potency [17] | Potency [18] | Potency [19]

NC(N)=S
inactive: Potency [1] | Potency [2] | outcome [3] | Potency [4] | Potency [7] | Potency [8] | Potency [9] | Potency [10] | Potency [20] | Potency [11] | Potency [12] | Potency [14] | Potency [15] | Potency [16] | Potency [17] | Potency [18] | Potency [19]

COC(=O)OC
inactive: Potency [1] | Potency [2] | outcome [3] | Potency [4] | Potency [5] | activity change, positive = activation ([6]; at 92.4 µM (top of the series)) 8.59% and 5.73% | Potency [7] | Potency [8] | Potency [9] | Potency [10] | Potency [20] | Potency [11] | Potency [12] | Potency [14] | Potency [15] | Potency [16] | Potency [17] | Potency [18] | Potency [19]

CCOC(=O)c1ccc(O)cc1
inactive: Potency [1] | Potency [2] | outcome [3] | Potency [4] | Potency [7] | Potency [8] | Potency [9] | Potency [10] | Potency [11] | Potency [12] | max response [13] -23.5% and -3.47% | Potency [14] | Potency [15] | Potency [16] | Potency [17] | Potency [18] | Potency [19]

CCCCC(CC)COC(=O)c1ccc(C(=O)OCC(CC)CCCC)cc1 (configuration not stated)
inactive: Potency [1] | Potency [2] | outcome [3] | Potency [4] | Potency [5] | activity change, positive = activation ([6]; at 92.4 µM (top of the series)) -0.0437% | Potency [8] | Potency [9] | Potency [11] | Potency [12] | max response [13] 10.3% and 17.5% | Potency [14] | Potency [16] | Potency [17] | Potency [18] | Potency [19]

COCN(COC)c1nc(N(COC)COC)nc(N(COC)COC)n1
inactive: Potency [1] | Potency [2] | outcome [3] | Potency [4] | Potency [5] | activity change, positive = activation ([6]; at 92.4 µM (top of the series)) -2.4% and 4.33% | Potency [8] | Potency [9] | Potency [10] | Potency [20] | Potency [11] | Potency [12] | max response [13] -2.02% and -0.0674% | Potency [14] | Potency [15] | Potency [16] | Potency [17] | Potency [18] | Potency [19]

CC(=O)OCCC(C)C
inactive: Potency [1] | Potency [2] | outcome [3] | Potency [4] | Potency [5] | activity change, positive = activation ([6]; at 92.4 µM (top of the series)) 1.01% and 5.99% | Potency [8] | Potency [9] | Potency [10] | Potency [20] | Potency [11] | Potency [12] | max response [13] 3.8% and 7.54% | Potency [14] | Potency [16] | Potency [17] | Potency [18] | Potency [19]

O=C(O)Cc1c[nH]c2ccccc12
inactive: Potency [1] | Potency [2] | outcome [3] | Potency [4] | Potency [5] | activity change, positive = activation ([6]; at 92.4 µM (top of the series)) 5.71% and 6.87% | Potency [8] | Potency [9] | Potency [10] | Potency [20] | Potency [11] | Potency [12] | max response [13] 12.4% and 16.9% | Potency [14] | Potency [16] | Potency [17] | Potency [18] | Potency [19]

OCCOCCOCCOCCOCCO
inactive: Potency [1] | Potency [2] | outcome [3] | Potency [4] | Potency [5] | activity change, positive = activation ([6]; at 92.4 µM (top of the series)) 2.04% and 4.48% | Potency [8] | Potency [9] | Potency [11] | Potency [12] | Potency [14] | Potency [16] | Potency [17] | Potency [18] | Potency [19]

Cc1cc(C)cc(O)c1
inactive: Potency [1] | Potency [2] | outcome [3] | Potency [4] | Potency [5] | activity change, positive = activation ([6]; at 92.4 µM (top of the series)) 8.03% and 0.796% | Potency [7] | Potency [8] | Potency [9] | Potency [11] | Potency [12] | max response [13] 6.28% and 8.82% | Potency [14] | Potency [15] | Potency [16] | Potency [17] | Potency [18] | Potency [19]
